Data: the antibiotic and cytotoxicity screens of Wong et al. (2023)
Out of some 39,000 compounds screened, about 3,300 (8.5%) were called active. The entries come from a sample that favours actives as a whole.

tested on: HepG2; experiment: cytotoxicity call (relative viability < 0.9); details: 10 µM

**Q.** For `COc1ccc(S(=O)(=O)Nc2ccc3c(c2)C(=O)N([C@H](C)CO)C[C@H](C)[C@@H](CN(C)S(=O)(=O)c2cccs2)O3)cc1`, which cytotoxicity call is on record?
**A.** inactive

**Q.** With `Cc1nc(S(=O)(=O)N[C@H]2CCS(=O)(=O)C2)cn1C` as the compound, how does the cytotoxicity call read?
**A.** active

**Q.** `Cn1c(=O)c2[nH]c(Br)nc2n(C)c1=O` [listing 1 of 2 here] was tested. Which cytotoxicity call did it give?
**A.** inactive

**Q.** `CC(C)(C)NCC(O)COc1nsnc1N1CCOCC1.O=C(O)C=CC(=O)O` (stereo unspecified) was tested. Which cytotoxicity call did it give?
**A.** inactive

**Q.** `Cc1csc2sc(COC(=O)Nc3ccccc3)c(C)c12` was tested. Which cytotoxicity call did it give?
**A.** inactive

**Q.** For `C[C@@H]1CN([C@@H](C)CO)C(=O)c2cccc(NC(=O)Nc3cccc4ccccc34)c2O[C@H]1CN(C)S(=O)(=O)c1ccc(OC(F)(F)F)cc1`, which cytotoxicity call is on record?
**A.** active

**Q.** Which cytotoxicity call does the source give for `CCCC(=O)Nc1ccc2c(c1)C(=O)N(C)C[C@@H](OC)[C@@H](C)CN(Cc1ccc(-c3ccccn3)cc1)[C@H](C)CO2` here?
**A.** inactive

**Q.** Which cytotoxicity call does the source give for `CO[C@H]1CN(C)C(=O)c2cc(NC(=O)Nc3cccc(Cl)c3)ccc2OC[C@H](C)N(C(=O)Nc2c(C)noc2C)C[C@@H]1C` here?
**A.** inactive

**Q.** For `O=C(C[C@@H]1C[C@H]2c3cc(NC(=O)Nc4ccc(C(F)(F)F)cc4)ccc3O[C@H]2[C@@H](CO)O1)NC1CCCCC1`, which cytotoxicity call is on record?
**A.** inactive

**Q.** For `COCC#Cc1ccc2c(c1)O[C@H](CN(C)S(=O)(=O)c1ccc(OC)cc1)[C@H](C)CN([C@H](C)CO)S2(=O)=O`, which cytotoxicity call is on record?
**A.** inactive

**Q.** For `Cc1noc(C)c1NC(=O)Nc1ccc2c(c1)C(=O)N([C@H](C)CO)C[C@@H](C)[C@H](CN(C)Cc1ccccc1)OCCCC[C@H](C)O2`, which cytotoxicity call is on record?
**A.** inactive

**Q.** For `C[C@H]1CN([C@@H](C)CO)C(=O)c2cc(NS(C)(=O)=O)ccc2O[C@@H]1CN(C)S(=O)(=O)c1ccc(Cl)cc1`, which cytotoxicity call is on record?
**A.** active

**Q.** Which cytotoxicity call does the source give for `C[C@H]1CCCCO[C@@H](CN(C)Cc2ccc(C(F)(F)F)cc2)[C@@H](C)CN([C@@H](C)CO)C(=O)c2cc(NC(=O)Nc3ccccc3)ccc2O1` here?
**A.** active

**Q.** Which cytotoxicity call does the source give for `COc1cccn(CC(=O)N2CCO[C@@H](CCN)C2)c1=O` here?
**A.** inactive

**Q.** For `C[C@@H]1CN([C@@H](C)CO)C(=O)Cc2cc(NC(=O)NC3CCCCC3)ccc2O[C@H]1CN(C)Cc1ccc(Cl)c(Cl)c1`, which cytotoxicity call is on record?
**A.** inactive

**Q.** For `C[C@@H]1CN([C@H](C)CO)C(=O)c2cc(NC(=O)Nc3cccc4ccccc34)ccc2O[C@H]1CN(C)C(=O)Nc1cccc2ccccc12`, which cytotoxicity call is on record?
**A.** inactive

**Q.** How did the cytotoxicity call turn out when `C[C@@H]1CN([C@H](C)CO)C(=O)c2cccc(NC(=O)Nc3cccc4ccccc34)c2O[C@@H]1CN(C)Cc1ccc(C(=O)Nc2ccccc2N)cc1` was run?
**A.** inactive

**Q.** How did the cytotoxicity call turn out when `COc1ccc(S(=O)(=O)N(C)C[C@H]2OCCCC[C@H](C)Oc3ccc(NC(=O)Nc4ccc(C(F)(F)F)cc4)cc3C(=O)N([C@H](C)CO)C[C@@H]2C)cc1` was run?
**A.** active

**Q.** With `C[C@@H]1O[C@@H](OC[C@H]2O[C@@H](Oc3cc(O)c4c(c3)O[C@@H](c3ccc(O)cc3)CC4=O)[C@H](O)[C@@H](O)[C@@H]2O)[C@H](O)[C@H](O)[C@H]1O` as the compound, how does the cytotoxicity call read?
**A.** inactive

**Q.** How did the cytotoxicity call turn out when `Cc1ccc(S(=O)(=O)Nc2ccc3c(c2)C(=O)N([C@H](C)CO)C[C@@H](C)[C@@H](CN(C)Cc2ccc(C(F)(F)F)cc2)O3)cc1` was run?
**A.** active

**Q.** How did the cytotoxicity call turn out when `C[C@@H]1CCCCO[C@H](CN(C)CC2CCCCC2)[C@@H](C)CN([C@H](C)CO)C(=O)c2cc(NC(=O)NC3CCCCC3)ccc2O1` was run?
**A.** inactive

**Q.** Which cytotoxicity call does the source give for `C#CCN1C(=O)N(C(=O)c2ccccc2)[C@@]2(COCc3ccc(OC)cc3)Oc3ccccc3[C@@H]1[C@H]2CO[Si](C)(C)C(C)(C)C` here?
**A.** inactive

**Q.** How did the cytotoxicity call turn out when `COc1ccc(S(=O)(=O)Nc2ccc3c(c2)[C@H]2C[C@H](CC(=O)NCC4CC4)O[C@@H](CO)[C@H]2O3)cc1` was run?
**A.** inactive

**Q.** `C[C@@H]1CN([C@H](C)CO)C(=O)c2cc(NC(=O)Nc3ccc(C(F)(F)F)cc3)ccc2O[C@@H]1CN(C)C(=O)Nc1ccc(F)cc1` was tested. Which cytotoxicity call did it give?
**A.** active

**Q.** How did the cytotoxicity call turn out when `C[C@H]1CN([C@@H](C)CO)C(=O)Cc2cc(NC(=O)Nc3ccc(F)cc3)ccc2O[C@@H]1CN(C)Cc1ccc(Cl)c(Cl)c1` was run?
**A.** active

**Q.** `C[C@@H]1CCCCO[C@H](CN(C)C(=O)C2CCCCC2)[C@@H](C)CN([C@@H](C)CO)C(=O)c2cc(NC(=O)Cc3ccccc3)ccc2O1` was tested. Which cytotoxicity call did it give?
**A.** inactive

**Q.** With `CN(C)C1CCN(C(=O)c2cnc(-c3noc4cc(-c5ccccc5C(F)(F)F)ccc34)s2)CC1` as the compound, how does the cytotoxicity call read?
**A.** active

**Q.** With `CO[C@H]1CN(C)C(=O)c2cc(NC(=O)Nc3cccc(F)c3)ccc2OC[C@H](C)N(C(=O)Nc2c(C)noc2C)C[C@H]1C` as the compound, how does the cytotoxicity call read?
**A.** inactive

**Q.** Which cytotoxicity call does the source give for `C[C@@H]1CN([C@@H](C)CO)C(=O)Cc2cc(NS(C)(=O)=O)ccc2O[C@H]1CN(C)S(=O)(=O)c1ccccc1` here?
**A.** inactive

**Q.** For `C[C@@H]1CN([C@H](C)CO)C(=O)c2cccc(NS(=O)(=O)c3ccc(Cl)cc3)c2O[C@H]1CN(C)Cc1ccc(-c2ccccc2)cc1`, which cytotoxicity call is on record?
**A.** inactive

**Q.** For `C[C@H](CO)N1C[C@H](C)[C@H](CN(C)S(C)(=O)=O)OCCCC[C@H](C)Oc2ccc(NS(=O)(=O)c3ccccc3)cc2C1=O`, which cytotoxicity call is on record?
**A.** inactive

**Q.** For `C[C@H](CO)N1C[C@H](C)[C@H](CN(C)Cc2ccc(Oc3ccccc3)cc2)Oc2ccc(NC(=O)CCC(F)(F)F)cc2CC1=O`, which cytotoxicity call is on record?
**A.** active

**Q.** For `C[C@@H]1CN([C@H](C)CO)C(=O)c2cccc(NC(=O)Nc3ccc(C(F)(F)F)cc3)c2O[C@@H]1CN(C)S(=O)(=O)c1ccc(Cl)cc1`, which cytotoxicity call is on record?
**A.** inactive

**Q.** For `C[C@@H]1CN([C@@H](C)CO)C(=O)c2cc(NC(=O)Nc3cccc4ccccc34)ccc2O[C@@H]1CN(C)Cc1ccc(C(=O)O)cc1`, which cytotoxicity call is on record?
**A.** inactive

**Q.** With `COc1ccc(NC(=O)Nc2ccc3c(c2)[C@@H]2C[C@H](CC(=O)NCc4ccccn4)O[C@H](CO)[C@@H]2O3)cc1` as the compound, how does the cytotoxicity call read?
**A.** inactive

**Q.** `C[C@@H]1CN([C@@H](C)CO)C(=O)c2cc(NS(=O)(=O)c3ccccc3)ccc2O[C@@H](C)CCCCO[C@H]1CN(C)Cc1ccc(C(=O)O)cc1` was tested. Which cytotoxicity call did it give?
**A.** inactive

**Q.** `COc1ccc(NC(=O)Nc2ccc3c(c2)C(=O)N([C@H](C)CO)C[C@@H](C)[C@@H](CN(C)C(=O)c2ccccc2)OCCCC[C@H](C)O3)cc1` was tested. Which cytotoxicity call did it give?
**A.** inactive

**Q.** For `CC(=C/C(=O)O)/C=C/c1ccccc1`, which cytotoxicity call is on record?
**A.** inactive

**Q.** How did the cytotoxicity call turn out when `O=C(NCCCN1CCOCC1)c1cccnc1` was run?
**A.** inactive

**Q.** How did the cytotoxicity call turn out when `C[C@H]1CN([C@@H](C)CO)C(=O)c2cc(NC(=O)Cn3cnnn3)ccc2O[C@H]1CN(C)S(C)(=O)=O` was run?
**A.** inactive

**Q.** For `C[C@H]1CCCCO[C@H](CN(C)C(=O)C2CCCCC2)[C@@H](C)CN([C@@H](C)CO)C(=O)c2cc(NC(=O)Nc3ccccc3)ccc2O1`, which cytotoxicity call is on record?
**A.** inactive

**Q.** Which cytotoxicity call does the source give for `COc1cc2nc(N(C)CCCNC(=O)C3CCCO3)nc(N)c2cc1OC.Cl` (stereo unspecified) here?
**A.** inactive

**Q.** Which cytotoxicity call does the source give for `COc1ccc(NC(=O)N(C)C[C@@H]2Oc3ccc(NC(=O)CCCN(C)C)cc3C(=O)N([C@@H](C)CO)C[C@H]2C)cc1` here?
**A.** inactive

**Q.** `COc1ccc(S(=O)(=O)N(C)C[C@H]2Oc3ccc(NS(=O)(=O)c4c(C)noc4C)cc3C(=O)N([C@H](C)CO)C[C@@H]2C)cc1` was tested. Which cytotoxicity call did it give?
**A.** inactive

**Q.** `Cc1cc(C(=O)Nc2cccc3c2O[C@@H](CN(C)Cc2ccc4c(c2)OCO4)[C@@H](C)CN([C@@H](C)CO)C3=O)n(C)n1` was tested. Which cytotoxicity call did it give?
**A.** inactive

**Q.** For `C[C@H](CO)N1C[C@H](C)[C@@H](CN(C)C(=O)Nc2ccc(C(F)(F)F)cc2)OCCCC[C@H](C)Oc2ccc(NS(=O)(=O)c3cn(C)cn3)cc2C1=O`, which cytotoxicity call is on record?
**A.** inactive

**Q.** For `COc1ccc(CN(C)C[C@H]2OCCCC[C@@H](C)Oc3ccc(NC(=O)CCC(F)(F)F)cc3C(=O)N([C@H](C)CO)C[C@H]2C)cc1`, which cytotoxicity call is on record?
**A.** inactive

**Q.** `Cn1c(=O)c2[nH]c(Br)nc2n(C)c1=O` [listing 2 of 2 here] was tested. Which cytotoxicity call did it give?
**A.** inactive

**Q.** With `O=C(O)c1cc2cc(F)ccc2s1` as the compound, how does the cytotoxicity call read?
**A.** inactive

**Q.** For `C[C@H](CO)N1C[C@H](C)[C@@H](CN(C)C(=O)Nc2ccc(C(F)(F)F)cc2)Oc2c(NC(=O)NC3CCCCC3)cccc2C1=O`, which cytotoxicity call is on record?
**A.** inactive

**Q.** `COc1ccc(NC(=O)Nc2cccc3c2O[C@@H](CN(C)CC2CCCCC2)[C@@H](C)CN([C@@H](C)CO)C3=O)cc1` was tested. Which cytotoxicity call did it give?
**A.** inactive

**Q.** For `C[C@@H]1CN([C@H](C)CO)C(=O)c2cc(NC(=O)Nc3ccc(F)cc3)ccc2O[C@@H](C)CCCCO[C@H]1CN(C)C(=O)Nc1ccc(F)cc1`, which cytotoxicity call is on record?
**A.** active

**Q.** For `Cc1noc(C)c1NC(=O)Nc1ccc2c(c1)CC(=O)N([C@H](C)CO)C[C@@H](C)[C@H](CN(C)S(C)(=O)=O)O2`, which cytotoxicity call is on record?
**A.** inactive

**Q.** For `COC(=O)[C@@H](N)Cc1ccc(O)c(O)c1`, which cytotoxicity call is on record?
**A.** inactive

**Q.** `C[C@H]1CN([C@@H](C)CO)C(=O)Cc2cc(NC(=O)Nc3cccc4c3CCCC4)ccc2O[C@H]1CN(C)S(=O)(=O)c1ccc(Cl)cc1` was tested. Which cytotoxicity call did it give?
**A.** inactive

**Q.** For `C[C@@H]1CCCCO[C@H](CN(C)C(=O)Nc2cccc3ccccc23)[C@@H](C)CN([C@@H](C)CO)C(=O)c2cc(NC(=O)c3ccncc3)ccc2O1`, which cytotoxicity call is on record?
**A.** active

**Q.** For `C/N=C1/S[C@@H]2CS(=O)(=O)C[C@@H]2N1C`, which cytotoxicity call is on record?
**A.** inactive

**Q.** For `C[C@H]1CN([C@@H](C)CO)S(=O)(=O)c2ccc(C3=CCCCC3)cc2O[C@@H]1CN(C)C(=O)C1CCOCC1`, which cytotoxicity call is on record?
**A.** inactive

**Q.** For `C[C@@H]1CCCCO[C@H](CN(C)C(=O)C2CCCCC2)[C@H](C)CN([C@@H](C)CO)C(=O)c2cc(NS(=O)(=O)c3ccc(Cl)cc3)ccc2O1`, which cytotoxicity call is on record?
**A.** inactive

**Q.** How did the cytotoxicity call turn out when `COc1ccc(S(=O)(=O)N(C)C[C@@H]2Oc3cc(-c4ccccc4OC)ccc3S(=O)(=O)N([C@@H](C)CO)C[C@@H]2C)cc1` was run?
**A.** inactive

**Q.** For `COc1ccc([Si](C)(C)[C@@H]2[C@@H](CCO)O[C@]3(C(=O)N(Cc4ccccc4)c4ccc(N5C(=O)c6ccccc6Oc6ccccc65)cc43)[C@H]2C)cc1`, which cytotoxicity call is on record?
**A.** inactive
